Where “and” joins values, the source holds several entries; their conditions need not be identical. Equal entries are not always repeated. Inconclusive results are not listed. Where a call stands in place of a potency, no number is given. Calls of active or inactive are those of the source. Calls come from the whole dose curve; as a rule, active = well fitted cell-killing curve with a large enough effect in the repeat runs; inconclusive = weak or mixed curves; inactive = flat fitted curve, though single readings scatter.
Potency is the fitted concentration of half-maximal effect.

This assay is described as follows: qHTS RealTime-Glo MT Cell Viability Assay in HepG2 cells - 32 hour (AID 1224877). Note: nearly all actives have a fitted effect of over 55% in size. The settings on record: RealTime-Glo luminescence; series mostly up to 76.8 µM. The text has this: U.S. Tox21 Program National Center for Advancing Translational Sciences [NCATS] NIH Chemical Genomics Center [NCGC] U.S. Environmental Protection Agency [EPA] National Institutes of Environmental Health Sciences [NIEHS] National Toxicology Program [NTP] U.S. Food and Drug Administration [FDA] Tox21 Assay Overview: Measure of cell viability is critical in the cell-base assay. Analysis of cell viability is necessary for the characterization of cell responses to cytotoxic drugs and environmental stress. A RealTime-Glo MT Cell Viability Assay to monitor cell viability in real time of continues cell culture during 40 hours of compound treatment was used to screen Tox21 10K library compounds in HepG2 cells. The RealTime-Glo MT Cell Viability Assay is a nonlytic, homogeneous, bioluminescent method to measure cell viability in real time using a simple, plate-based method. The assay involves adding NanoLuc luciferase and a cell-permeant prosubstrate to cells in culture. Viable cells reduce the proprietary prosubstrate to generate a substrate for NanoLuc luciferase. This substrate diffuses from cells into the surrounding culture medium, where it is rapidly used by the NanoLuc Enzyme to produce a luminescent signal. The signal correlates with the number of viable cells, making the assay well suited for cytotoxicity studies.
Tox21 Assay Protocol Summary: The mixture of HepG2 cell suspension and reagents were dispensed at 600cells/6 ul/well in 1536-well tissue culture treated black solid bottom plates using a Multidrop dispenser. After the assay plates were incubated at a 37 C/5% CO2 incubator for 5 hours, 23 nL of compounds dissolved in DMSO, positive and negative controls was transferred to the assay plate by a pintool work station. The plates were incubated at 37 C for 40 hours. The luminescence intensity were measured at 0h, 8h, 16h, 24h, 32h and 40h time points using ViewLux plate reader during compound treatment.
For `C[C@]12C=CC3=C4CCC(=O)C=C4CC[C@H]3[C@@H]1CC[C@@H]2O`, the Potency result was “inactive”. Then `CCCC[N+](CCCC)(CCCC)CCCC`, with “inactive”. Then `COc1cc(CC(C)N)c(OC)cc1Br` (stereo not given), with “inactive”; and `CC(C)(c1ccccc1)c1cc(-n2nc3ccccc3n2)c(O)c(C(C)(C)c2ccccc2)c1`, with “inactive”. The same measure for `O=P(OCC(Br)CBr)(OCC(Br)CBr)OCC(Br)CBr` (stereo not given): “inactive”; for `Cc1nc(N(C)C)nc(OC(=O)N(C)C)c1C`: “inactive”; for `N#CC1(N=NC2(C#N)CCCCC2)CCCCC1`: “inactive”. `Cc1ccccc1`: the Potency entry was “inactive”.

Regarding `COC1=CC(=O)O[C@@H](/C=C/c2ccc3c(c2)OCO3)C1`, the Potency entry is “inactive”.

For `COC(=O)Cc1ccccc1`, the Potency entry was “inactive”.

Turning to `CCCCC(CC)CO[N+](=O)[O-]` (stereo not given), the Potency result is “inactive”. As to `O=C(Cc1ccccc1)c1ccccc1`, the Potency entry is “inactive”. Then `CCCCCCCCCCCC[N+](C)(C)CCOc1ccccc1`, with 19.5 µM (active) and 7.56 µM (active); and `CCCN(CCC)C(=O)Cc1c(-c2ccc(Cl)cc2)nc2ccc(Cl)cn12`, with “inactive”; and `CCC1(CC)C(=O)NC(=O)NC1=O`, with “inactive”. Then `Nc1ccccc1C(=O)OCCc1ccccc1`, with “inactive”; and `C[N+](C)(C)CC1CO1` (stereo not given), with “inactive”.

Regarding `CC(C)(C)NCC(O)c1cc(Cl)c(N)c(C(F)(F)F)c1` (stereo not given), the Potency entry is “inactive”.

In the case of `COc1cc(C[C@@H](C)N)c(OC)cc1Br`, the Potency result was “inactive”. The same measure for `O=C(O)C(F)(F)C(F)(F)C(F)(F)C(F)(F)C(F)(F)F`: “inactive”; for `CCC(=O)O[C@@H]1C=C2CCC3C(CCC4(C)C3CC[C@@H]4OC(=O)CC)C2CC1` (stereo not given in full): “inactive”. The same measure for `NNCCO`: “inactive”. `CCOP(=S)(S)OCC`: the Potency entry was “inactive”. The same measure for `CC(C)OC(=O)Cc1ccccc1`: “inactive”; for `COCc1cnc(C2=NC(C)(C(C)C)C(=O)N2)c(C(=O)O)c1` (stereo not given): “inactive”. Then `CCCSP(=S)(OCC)Oc1ccc(SC)cc1` (stereo not given), with “inactive”; and `O=[N+]([O-])c1cc(Cl)c(Cl)cc1Cl`, with “inactive”; and `CC(=O)NNc1ccccc1`, with “inactive”. The same measure for `CCCCC#N`: “inactive”; for `N#CC(C#N)=Cc1ccc(O)c(O)c1`: “inactive”; for `O=S(=O)(c1ccccc1)c1ccccc1`: “inactive”. `CCNC(=O)NC(=O)/C(C#N)=N/OC`: the Potency result was “inactive”.

On to `O=C(O)COc1cc(Cl)c(Cl)cc1Cl`, for which the Potency entry is “inactive”. With `CCOC(=O)C1OC1(C)c1ccccc1` (stereo not given), the Potency result is “inactive”. Take `CC[N+]1(C)CCCC(OC(=O)C(O)(c2ccccc2)c2ccccc2)C1` (stereo not given): the Potency entry was “inactive”. `CCC1CCC(=O)O1` (stereo not given): the Potency result is “inactive”. Then `CC(C)(C)NCC(O)c1ccccc1Cl` (stereo not given), with “inactive”. Consider `CCCC1CCCCN1` (stereo not given), for which the Potency entry is “inactive”. The same measure for `OCCSSCCO`: “inactive”; for `O=C=NC1CCCCC1`: “inactive”.

Source of the values: PubChem BioAssay (Tox21).
